PubChem BioAssay (Tox21)
Records with an inconclusive call do not appear. Active and inactive are the calls of the source. The call rests on the fitted dose curve; in most records, active means well fitted activation curve with a large enough effect in the signal ratio in the repeat runs (not every such curve was filed as active); inconclusive means weak or mixed curves, or effect the other way; inactive means no such curve, though single readings can be large or run the other way; the % refers to the signal ratio.

Target: Peroxisome proliferator-activated receptor gamma (Homo sapiens) (UniProt P37231)
Experiment: qHTS assay to identify small molecule agonists of the peroxisome proliferator-activated receptor gamma (PPARg) signaling pathway (AID 743094)
Conditions: HEK293H PPARg-UAS-bla, beta-lactamase FRET ratio, 17 h; series mostly up to 57 µM; activation: at the top concentration
Procedure, shortened: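 HEK293H PPARg-bla cells, 5 h settle at 37C/5% CO2; compound (DMSO) 17 h, 37C; B/G FRET substrate 1 h RT; fluorescence intensity read-out. qHTS format.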
On the % scale 0 is the no-effect control and ±100 the full control effect.

Chain of Peroxisome proliferator-activated receptor gamma (Homo sapiens) (P37231 whole entry, looked up): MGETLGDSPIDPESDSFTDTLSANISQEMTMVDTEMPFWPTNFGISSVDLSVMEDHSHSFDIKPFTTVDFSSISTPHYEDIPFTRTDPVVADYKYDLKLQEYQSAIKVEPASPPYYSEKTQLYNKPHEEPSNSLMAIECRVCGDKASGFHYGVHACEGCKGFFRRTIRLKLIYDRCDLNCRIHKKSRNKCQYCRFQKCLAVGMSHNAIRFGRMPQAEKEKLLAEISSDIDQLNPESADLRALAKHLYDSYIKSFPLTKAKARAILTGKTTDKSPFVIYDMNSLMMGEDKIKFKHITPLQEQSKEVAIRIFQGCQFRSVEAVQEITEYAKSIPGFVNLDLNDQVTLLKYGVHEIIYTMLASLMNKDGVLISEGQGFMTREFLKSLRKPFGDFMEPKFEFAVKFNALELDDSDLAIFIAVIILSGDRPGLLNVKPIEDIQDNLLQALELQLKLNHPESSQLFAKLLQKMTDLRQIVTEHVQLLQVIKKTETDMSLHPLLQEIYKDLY

Row | Compound | activation | Potency
1 | CC(CN)CCCN (centres undefined) | 3.92% (inactive) | –
2 | CCN(CCO)CCCC(C)Nc1ccnc2cc(Cl)ccc12 (centres undefined) | 0.0177% (inactive) | –
3 | CC(C)(C)c1cc(CO)cc(C(C)(C)C)c1O | -7.47% [at 78.9 µM] (inactive) | –
4 | CC(=O)O[C@H]1C[C@@H]2CC[C@@H]3[C@H](CC[C@@]4(C)[C@H]3C[C@H]([N+]3(C)CCCCC3)[C@@H]4OC(C)=O)[C@@]2(C)C[C@@H]1N1CCCCC1 | 2.52% (inactive) | –
5 | CC(C)CCCC(C)CCO (centres undefined) | 2.29% (inactive) | –
6 | CC(=O)NCCCS(=O)(=O)O | – | inactive
7 | CCCCC(CC)(CO)CO | 3.61% (inactive) | –
8 | N#CCCNCCC#N | -7.66% [at 78.9 µM] (inactive) | –
9 | CCCCOC(=O)c1ccccc1C(=O)OCC(CC)CCCC (centres undefined) | -1.48% (inactive) | –
10 | CCOc1ccc2[nH]cc(C(=O)NCc3ccccc3)c(=O)c2n1 | -7.26% (inactive) | –
11 | CC(=O)Nc1ccc(/C=N/NC(N)=S)cc1 | – | inactive
12 | CCCCCCCCC(CO)CCCCCC (centres undefined) | 4.78% (inactive) | –
13 | CCCC[C@H]1CN(CC2CCOCC2)C(=O)OC12CCN(C1(C)CCN(C(=O)c3c(C)ncnc3C)CC1)CC2 | -2.4% (inactive) | –
14 | CCCCOC(O)CC (centres undefined) | -5.01% (inactive) | –
15 | O=C1CCCCCO1 | -0.46% [at 78.9 µM] (inactive) | –
16 | CC(=O)OCCc1ccccc1 | 2.5% (inactive) | –
17 | CCCCc1cc2ccccc2c(OCCN(C)C)n1 | -1.85% [at 26.2 µM] (inactive) | –
18 | O=c1[nH]cnc2ccccc12 | -5.28% [at 78.9 µM] (inactive) | –
19 | CN1CCC[C@@H]1c1cccnc1 | 0.506% (inactive) | –
20 | COCCOCCOCCOCCOC | 2.71% (inactive) | –

Row | Compound | activation | Potency
21 | CC(C)c1ccccc1C(C)C | -7.16% (inactive) | –
22 | N#CCc1cccc(C(F)(F)F)c1 | -0.517% (inactive) | –
23 | Nc1nc(N)c(-c2ccccc2)s1 | -0.558% (inactive) | –
24 | CNS(=O)(=O)Cc1ccc2[nH]cc(CCN(C)C)c2c1 | -0.0252% (inactive) | –
25 | O=C(O)C1CCC(C(=O)O)CC1 (centres undefined) | -4.39% (inactive) | –
26 | C=C(C)C(=O)OC(C)C | -4.86% (inactive) | –
27 | COC(Cc1ccccc1)OC | 1.71% (inactive) | –
28 | O=C(O)/C=C/c1cnc[nH]1 | -5.79% (inactive) | –
29 | CCN1CCC[C@H]1CNC(=O)c1c(OC)ccc(Br)c1OC | -0.0248% (inactive) | –
30 | N[C@H]1C(O)O[C@H](CO)[C@H](O)[C@@H]1O (some centres undefined) | 0.521% (inactive) | –
31 | CC(C)(C)c1cc(CCC(=O)OCC(COC(=O)CCc2cc(C(C)(C)C)c(O)c(C(C)(C)C)c2)(COC(=O)CCc2cc(C(C)(C)C)c(O)c(C(C)(C)C)c2)COC(=O)CCc2cc(C(C)(C)C)c(O)c(C(C)(C)C)c2)cc(C(C)(C)C)c1O | 6.93% [at 26.2 µM] (inactive) | –
32 | CCOC(=O)CC(=O)c1cc(F)c(Cl)nc1Cl | -4.52% [at 78.9 µM] (inactive) | –
33 | CCN(CC)C(C)=O | 0.536% [at 78.9 µM] (inactive) | –
34 | C=CCCCCCC | 0.204% (inactive) | –
35 | COC(=O)C(C)=O | -12.7% [at 78.9 µM] (inactive) | –
36 | Oc1ccc(Sc2ccc(O)cc2)cc1 | -10.2% (inactive) | –
37 | C=C(C)C(=O)OCCOc1ccccc1 | 0.582% (inactive) | –
38 | Cc1cccc(OCCOc2cccc(C)c2)c1 | -1.57% [at 78.9 µM] (inactive) | –
39 | CC(C)NCC(O)COc1ccc(CC(N)=O)cc1 (centres undefined) | 4.32% (inactive) | –
